From the supplement of paper PMC10849652
About 7,900 targets were measured; listed, in parts, are those with a hit and a random draw of the rest. About 0.6% of all pairs of compound and target were hits. Values without a mark were called inactive.

How the values were obtained:
Assay in all cases: log2 fold change, soluble protein after heating vs DMSO (PISA); higher = thermal stabilisation; K562 cells, 10 uM, 30 min; active = over 0.2 and 3.5 SD of the protein, either way, in both replicates (recomputed)
IRAK-1-4 Inhibitor I = compound: C1COCCN1CCN2C3=CC=CC=C3N=C2NC(=O)C4=CC(=CC=C4)[N+](=O)[O-] [IRAK-1-4 Inhibitor I]
Method in brief: (§1)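 Aliquots of K562 cells (2×10^6 cells/mL) treated with 10 μM compound for 30 min were heated for 3 min over 48°C-58°C. After pooling and extraction in PBS with 0.5% NP-40 at 4°C, soluble protein from a 21,000xg, 90 min spin was quantified by TMTpro 16plex LC-MS/MS with channel sums equalised. Thermal stability is expressed against control samples, from duplicates, as a log2 fold change.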

ibrutinib = compound: C=CC(=O)N1CCC[C@@H](n2nc(-c3ccc(Oc4ccccc4)cc3)c3c(N)ncnc32)C1 [ibrutinib]
Method in brief: as §1

[1] = compound: CC(=O)c1cnc2ccc(-c3cc(Cl)c(O)c(Cl)c3)nc2c1N[C@H]1CC[C@H](CN(C)C)CC1
Method in brief: as §1

ralimetinib = compound: CC(C)(C)Cn1c(N)nc2ccc(-c3[nH]c(C(C)(C)C)nc3-c3ccc(F)cc3)nc21 [ralimetinib]
Method in brief: as §1

[2] = compound: CC(C)(O)CC(=O)NCCn1ccc2ncnc(Nc3ccc(Oc4cccc(C(F)(F)F)c4)c(Cl)c3)c21
Method in brief: as §1

[3] = compound: CC(C)C1=C2N=C(C=C(N2N=C1)NCC3=CC=CC=C3)NCCCCCCN
Method in brief: as §1

[4] = compound: CC(C)C[C@@H](C=O)NC(=O)[C@H](CC(C)C)NC(=O)[C@H](CC(C)C)NC(=O)OCc1ccccc1
Method in brief: as §1

pinometostat = compound: CC(C)N(C[C@H]1O[C@@H](n2cnc3c(N)ncnc32)[C@H](O)[C@@H]1O)[C@H]1C[C@@H](CCc2nc3cc(C(C)(C)C)ccc3[nH]2)C1 [pinometostat]
Method in brief: as §1

[5] = compound: CC1=C(C(CC(=O)N1)C2=CC=C(C=C2)C(F)(F)F)C(=O)NC3=C(C=C4C(=C3)C=NN4)F
Method in brief: as §1

[6] = compound: CC1=C(C2=C(C=C1)C(=O)C3=CC=CC=C3N2CCCN)C
Method in brief: as §1

UniProt Q8IYU8, sequence (Q8IYU8 whole entry, looked up): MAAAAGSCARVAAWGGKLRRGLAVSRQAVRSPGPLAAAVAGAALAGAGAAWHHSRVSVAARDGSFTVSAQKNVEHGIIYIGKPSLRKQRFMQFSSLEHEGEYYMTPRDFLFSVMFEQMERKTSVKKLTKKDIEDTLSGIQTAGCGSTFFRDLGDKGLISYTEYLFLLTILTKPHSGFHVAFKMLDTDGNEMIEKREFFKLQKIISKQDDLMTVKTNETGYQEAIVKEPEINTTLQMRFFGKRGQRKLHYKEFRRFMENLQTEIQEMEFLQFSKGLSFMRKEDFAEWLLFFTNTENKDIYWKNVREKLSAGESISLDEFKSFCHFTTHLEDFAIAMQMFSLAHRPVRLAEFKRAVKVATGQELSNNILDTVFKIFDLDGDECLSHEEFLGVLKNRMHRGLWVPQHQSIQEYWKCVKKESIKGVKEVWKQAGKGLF
UniProt P18065, sequence (P18065 whole entry, looked up): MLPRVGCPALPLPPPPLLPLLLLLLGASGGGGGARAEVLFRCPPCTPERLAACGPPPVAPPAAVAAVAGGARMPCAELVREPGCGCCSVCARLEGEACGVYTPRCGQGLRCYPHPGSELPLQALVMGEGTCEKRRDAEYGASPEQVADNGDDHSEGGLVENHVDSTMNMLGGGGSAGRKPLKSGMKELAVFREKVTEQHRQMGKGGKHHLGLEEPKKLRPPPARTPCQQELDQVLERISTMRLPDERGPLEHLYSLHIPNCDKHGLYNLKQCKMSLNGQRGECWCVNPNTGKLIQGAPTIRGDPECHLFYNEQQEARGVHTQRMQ
UniProt P14174, sequence (P14174 whole entry, looked up): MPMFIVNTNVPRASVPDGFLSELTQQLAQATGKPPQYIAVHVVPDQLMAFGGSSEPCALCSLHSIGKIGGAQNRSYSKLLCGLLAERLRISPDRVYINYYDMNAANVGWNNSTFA
UniProt Q08431, sequence (Q08431 whole entry, looked up): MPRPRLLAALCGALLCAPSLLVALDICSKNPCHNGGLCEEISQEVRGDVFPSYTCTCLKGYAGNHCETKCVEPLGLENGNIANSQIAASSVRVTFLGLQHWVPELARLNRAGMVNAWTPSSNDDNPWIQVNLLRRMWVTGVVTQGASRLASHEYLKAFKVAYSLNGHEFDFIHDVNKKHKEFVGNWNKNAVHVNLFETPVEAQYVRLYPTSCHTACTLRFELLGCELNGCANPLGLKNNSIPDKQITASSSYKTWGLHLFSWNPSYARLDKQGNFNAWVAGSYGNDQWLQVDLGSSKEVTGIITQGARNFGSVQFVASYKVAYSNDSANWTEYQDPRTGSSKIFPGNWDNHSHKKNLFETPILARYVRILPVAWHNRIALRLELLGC
UniProt Q14739, sequence (Q14739 whole entry, looked up): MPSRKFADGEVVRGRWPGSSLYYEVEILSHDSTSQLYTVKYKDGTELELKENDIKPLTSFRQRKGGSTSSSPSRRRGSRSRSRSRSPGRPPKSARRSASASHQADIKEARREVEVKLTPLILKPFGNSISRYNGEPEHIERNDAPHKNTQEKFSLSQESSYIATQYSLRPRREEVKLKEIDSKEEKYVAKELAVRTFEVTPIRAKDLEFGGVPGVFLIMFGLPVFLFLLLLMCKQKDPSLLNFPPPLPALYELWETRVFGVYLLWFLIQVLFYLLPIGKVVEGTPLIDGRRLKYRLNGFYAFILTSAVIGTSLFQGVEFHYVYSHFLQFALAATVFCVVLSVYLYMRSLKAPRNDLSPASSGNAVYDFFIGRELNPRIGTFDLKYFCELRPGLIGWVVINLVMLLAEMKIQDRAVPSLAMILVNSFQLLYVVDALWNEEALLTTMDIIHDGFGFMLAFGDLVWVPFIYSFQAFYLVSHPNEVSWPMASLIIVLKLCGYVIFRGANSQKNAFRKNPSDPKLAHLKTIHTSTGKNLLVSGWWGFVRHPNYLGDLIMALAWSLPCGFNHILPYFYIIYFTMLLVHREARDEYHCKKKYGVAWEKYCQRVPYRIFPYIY
UniProt Q14974, sequence (Q14974 whole entry, looked up): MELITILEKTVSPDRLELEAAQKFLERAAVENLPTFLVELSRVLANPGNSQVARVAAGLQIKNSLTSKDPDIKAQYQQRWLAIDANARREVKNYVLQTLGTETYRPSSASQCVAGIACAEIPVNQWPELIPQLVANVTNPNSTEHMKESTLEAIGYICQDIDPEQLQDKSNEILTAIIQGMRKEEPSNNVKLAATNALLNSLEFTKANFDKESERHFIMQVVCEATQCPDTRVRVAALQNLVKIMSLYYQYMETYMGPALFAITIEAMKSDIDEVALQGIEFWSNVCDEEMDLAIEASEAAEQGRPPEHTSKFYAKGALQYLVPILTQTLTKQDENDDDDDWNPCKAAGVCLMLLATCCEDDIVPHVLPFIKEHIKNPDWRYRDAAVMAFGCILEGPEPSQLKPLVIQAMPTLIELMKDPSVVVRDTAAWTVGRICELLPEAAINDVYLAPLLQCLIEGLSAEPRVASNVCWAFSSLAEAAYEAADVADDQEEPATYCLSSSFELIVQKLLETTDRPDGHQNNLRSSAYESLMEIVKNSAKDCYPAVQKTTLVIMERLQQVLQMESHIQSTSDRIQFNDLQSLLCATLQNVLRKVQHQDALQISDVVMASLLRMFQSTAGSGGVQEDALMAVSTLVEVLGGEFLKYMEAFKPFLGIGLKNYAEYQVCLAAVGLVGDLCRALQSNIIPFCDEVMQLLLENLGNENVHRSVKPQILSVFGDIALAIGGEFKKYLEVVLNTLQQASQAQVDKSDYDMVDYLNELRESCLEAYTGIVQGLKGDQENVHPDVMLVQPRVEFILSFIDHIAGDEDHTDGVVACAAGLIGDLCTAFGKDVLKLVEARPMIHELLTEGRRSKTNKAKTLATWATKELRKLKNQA
UniProt P52732, sequence (P52732 whole entry, looked up): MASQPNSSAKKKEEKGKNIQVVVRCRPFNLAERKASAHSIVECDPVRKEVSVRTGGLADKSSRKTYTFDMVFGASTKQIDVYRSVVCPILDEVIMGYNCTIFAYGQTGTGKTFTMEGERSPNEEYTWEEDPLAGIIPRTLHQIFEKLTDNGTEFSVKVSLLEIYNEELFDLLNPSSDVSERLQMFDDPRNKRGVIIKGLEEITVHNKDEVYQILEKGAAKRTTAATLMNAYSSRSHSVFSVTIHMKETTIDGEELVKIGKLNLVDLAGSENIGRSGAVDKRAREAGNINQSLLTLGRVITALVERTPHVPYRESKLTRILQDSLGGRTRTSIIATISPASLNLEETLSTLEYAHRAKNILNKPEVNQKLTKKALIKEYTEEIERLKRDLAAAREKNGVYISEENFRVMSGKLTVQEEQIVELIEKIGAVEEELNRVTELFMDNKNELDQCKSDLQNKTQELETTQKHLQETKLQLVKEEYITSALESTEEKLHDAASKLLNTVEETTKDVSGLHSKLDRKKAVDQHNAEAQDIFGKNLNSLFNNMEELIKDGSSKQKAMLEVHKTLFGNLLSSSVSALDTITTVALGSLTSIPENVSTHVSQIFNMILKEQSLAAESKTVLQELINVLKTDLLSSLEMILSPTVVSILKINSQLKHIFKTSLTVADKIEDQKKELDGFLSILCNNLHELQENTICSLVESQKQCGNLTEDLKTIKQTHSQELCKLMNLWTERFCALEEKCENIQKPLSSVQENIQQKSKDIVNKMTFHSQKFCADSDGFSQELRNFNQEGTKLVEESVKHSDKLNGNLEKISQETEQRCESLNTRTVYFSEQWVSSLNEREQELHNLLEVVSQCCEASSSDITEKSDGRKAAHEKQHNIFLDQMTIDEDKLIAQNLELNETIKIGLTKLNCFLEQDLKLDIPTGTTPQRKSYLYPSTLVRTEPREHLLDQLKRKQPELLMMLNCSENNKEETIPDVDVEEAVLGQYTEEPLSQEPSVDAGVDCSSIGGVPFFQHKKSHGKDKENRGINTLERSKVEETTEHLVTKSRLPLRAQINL
UniProt Q9BU23, sequence (Q9BU23 whole entry, looked up): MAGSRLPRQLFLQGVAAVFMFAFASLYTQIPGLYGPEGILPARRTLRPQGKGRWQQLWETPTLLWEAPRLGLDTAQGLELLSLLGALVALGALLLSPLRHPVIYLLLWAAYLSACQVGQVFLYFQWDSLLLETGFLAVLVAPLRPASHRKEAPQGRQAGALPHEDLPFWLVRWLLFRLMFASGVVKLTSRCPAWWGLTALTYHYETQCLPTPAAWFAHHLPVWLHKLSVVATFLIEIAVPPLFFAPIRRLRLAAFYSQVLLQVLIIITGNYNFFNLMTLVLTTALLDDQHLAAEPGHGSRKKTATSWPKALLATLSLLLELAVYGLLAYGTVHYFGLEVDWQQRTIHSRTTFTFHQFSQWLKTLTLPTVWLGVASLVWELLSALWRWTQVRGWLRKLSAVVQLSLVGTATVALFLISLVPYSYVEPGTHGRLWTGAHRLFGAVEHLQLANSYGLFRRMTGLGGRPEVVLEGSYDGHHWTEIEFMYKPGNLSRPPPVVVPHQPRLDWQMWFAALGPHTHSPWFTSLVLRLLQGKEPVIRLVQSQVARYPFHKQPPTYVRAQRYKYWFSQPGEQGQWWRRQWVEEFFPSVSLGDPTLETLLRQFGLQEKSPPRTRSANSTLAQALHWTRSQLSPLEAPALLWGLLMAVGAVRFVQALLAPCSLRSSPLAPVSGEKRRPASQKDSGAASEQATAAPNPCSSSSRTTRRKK
UniProt Q9NQG6, sequence (Q9NQG6 whole entry, looked up): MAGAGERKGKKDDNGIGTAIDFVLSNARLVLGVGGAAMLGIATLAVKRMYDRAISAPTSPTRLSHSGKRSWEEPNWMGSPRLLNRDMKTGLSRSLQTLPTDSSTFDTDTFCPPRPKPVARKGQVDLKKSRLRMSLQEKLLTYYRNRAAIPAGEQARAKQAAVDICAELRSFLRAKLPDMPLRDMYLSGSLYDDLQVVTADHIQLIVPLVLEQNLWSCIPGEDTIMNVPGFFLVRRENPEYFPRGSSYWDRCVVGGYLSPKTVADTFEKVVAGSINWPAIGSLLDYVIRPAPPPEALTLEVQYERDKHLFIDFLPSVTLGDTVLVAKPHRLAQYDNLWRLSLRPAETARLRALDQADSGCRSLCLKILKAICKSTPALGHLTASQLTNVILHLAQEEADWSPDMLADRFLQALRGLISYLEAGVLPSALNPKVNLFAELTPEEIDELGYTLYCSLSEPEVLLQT

Target	log2 fold change (IRAK-1-4 Inhibitor I)	log2 fold change (ibrutinib)	log2 fold change [1]	log2 fold change (ralimetinib)	log2 fold change [2]	log2 fold change [3]	log2 fold change [4]	log2 fold change (pinometostat)	log2 fold change [5]	log2 fold change [6]
ITIH4 (UniProt Q14624)	0.043	0.147	0.041	-0.044	0.17	0.045	-0.113	-0.117	0.251	-0.148
MIF (UniProt P14174)	0.017	0.039	-0.014	0.071	-0.119	0.052	0.04	-0.043	0.201	0.133
LMF2 (UniProt Q9BU23)	0.006	-0.035	0.001	-0.008	-0.029	-0.152	0.08	0.008	-0.018	0.001
LBR (UniProt Q14739)	-0.044	-0.092	0.038	-0.001	-0.211	-0.168	-0.083	0.211	-0.036	0.188
KIF11 (UniProt P52732)	-0.097	-0.049	0.063	0.045	-0.024	-0.229	0.04	0.188	0.006	-0.014
KIF3A (UniProt Q9Y496)	0.04	-0.016	0.034	0.085	-0.151	-0.336	-0.065	0.051	0.087	-0.081
IGF2R (UniProt P11717)	-0.002	0.013	0.016	-0.038	-0.007	-0.218 (active)	-0.009	0.005	0.029	-0.071
LSS (UniProt P48449)	-0.119	-0.087	-0.084	0.147	0.099	0.199	0.077	-0.116	-0.022	-0.195
LEO1 (UniProt Q8WVC0)	0.134	0.026	-0.027	-0.031	-0.044	-0.016	0.068	0.019	0.019	-0.394 (active)
MICU2 (UniProt Q8IYU8)	-0.039	-0.001	-0.026	-0.05	-0.12	-0.292	0.128	0.211	0.072	0.136
IGFBP2 (UniProt P18065)	0.196	0.09	0.166	-0.115	-0.063	-0.137	0.008	-0.192	0.254	-0.159
MFGE8 (UniProt Q08431)	-0.058	0.016	0.269	0.152	0.105	0	0.191	0.12	-0.008	-0.038
KPNB1 (UniProt Q14974)	-0.079	-0.041	0.033	0.042	-0.036	-0.355 (active)	0.035	0.113	0.012	-0.038
MIEF1 (UniProt Q9NQG6)	0.056	-0.003	-0.016	-0.07	-0.183	-0.247	-0.034	-0.038	-0.085	0.112
KHDC4 (UniProt Q7Z7F0)	0.034	0.025	0.003	0.012	-0.201	-0.009	0.015	-0.001	0.008	0.021
